# IL1B secr inh = blocks inflammasome-driven IL-1 beta release | activity change, % at 57.5 µM | hit rate 4.7% among 360,000 | THP-1 LPS/ATP IL-1B secretion, AlphaLISA, 16 h; hits give low values; in the data active = activity change below about -50%; inconclusive = mostly about -30% to -49%
#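 THP-1 cells pretreated 1 hr with compounds (up to 57.5 uM final), then stimulated with LPS (250 ng/mL final) plus ATP (1.25 mM final); secreted IL-1B measured by AlphaLISA after 16 hr, decreased signal indicating inhibition.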
# HT1080NT lethal = kills 2HG-producing HT-1080-NT fibrosarcoma cells | HT-1080-NT fibrosarcoma viability, CellTiter-Glo ATP luminescence, 48 h | hit rate 1.6% among 360,000 | Potency, µM (series often up to 46.1 µM), for inactives: at the top dose activity, negative = less viability, hits mostly cytotoxic;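 also: NT is the 2HG producing partner of a matched IDH1 knockdown line; potency is read from the fitted curve at half-maximal effect; 0% = DMSO-treated cells and -100% = media-only wells without cells; nearly all actives have a fitted effect of over 55% in size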
#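 HT-1080-NT; 750 cells/well; 5% FBS RPMI; 48 h compound, 37 degrees C; CellTiter-Glo luminescence; curve fitting and curve-class assignment.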
# DT40 TDP1 no CPT = qHTS for Inhibitors of human tyrosyl-DNA phosphodiesterase 1 (TDP1): qHTS in cells in absence of CPT; DT40 Tdp1-/- hTDP1 cells, no CPT, ATP luminescence, 48 h; Potency, µM (highest dose often 46.2 µM), for inactives: at the top dose activity change, negative = growth inhibition, most hits filed as inhibitors; hit rate 15% among 420,000; AID 686978, 2013; also: potency is read from the fitted curve at half-maximal effect; nearly all actives have a fitted effect of over 55% in size
#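 Seeded 400 DT40-hTDP1 cells/well (vehicle DMSO, no 20 nM CPT); pinned compounds; ≥48 hr at 37 °C; CellTiter-Glo luminescence as viability measure.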
# HT1080 IDH1KD tx = HT-1080 IDH1 knockdown cell toxicity (counter line); Potency, µM (series often up to 46.1 µM), for inactives: top-dose activity, negative = toxicity, actives largely listed as cytotoxic; HT-1080 IDH1 knockdown viability, ATP luminescence, 48 h; hit rate 2% among 360,000;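 also: potency is read from the fitted curve at half-maximal effect; 0% = DMSO wells and -100% = cell-free medium wells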
#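 Viability of IDH1-knockdown HT-1080 fibrosarcoma cells was assessed by CellTiter-Glo after 48 h at 37 °C with titrated compound; concentration-effect curves were classified by fit quality and response size.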
# DT40 TDP1 CPT = DT40-hTDP1 cell growth loss with CPT | chicken DT40 Tdp1-/-;hTDP1 cells + 20 nM CPT, ATP luminescence, 48 h | Potency, µM (titrated, usually from 46.2 µM), inactives show at the top dose activity change, negative = growth inhibition, usual class: inhibitors | hit rate 12% among 420,000 | AID 686979; also: potency is read from the fitted curve at half-maximal effect; nearly all actives have a fitted effect of over 55% in size
#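 Chicken DT40 Tdp1-/- cells complemented with human TDP1, 400 cells/well, exposed to compounds plus 20 nM camptothecin for at least 48 h at 37 C; viability read as ATP content by CellTiter-Glo luminescence.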
# Starred values were filed as active, the others as inactive; ? = inconclusive; / = not tested or not shown; ! = not active in a repeat; [ ] = remark or other dose. This is a sample that favours compounds with a hit; in the whole collection about 19% have one here. Unless noted, calls follow the shape of the dose curve; as a rule, active = well fitted curve in the direction sought with a large enough effect; inconclusive = small, poorly fitted or top-dose-only effect, or another doubt; inactive = no such curve, though single readings can be large; an effect the other way counts as inactive or inconclusive. Unless noted, % is scaled to controls: 0 for no effect and ±100 for the full control effect.
SMILES,IL1B secr inh,HT1080NT lethal,DT40 TDP1 no CPT,HT1080 IDH1KD tx,DT40 TDP1 CPT
COc1ccc(-c2csc(N(CCCN(C)C)C(=O)c3ccc(F)cc3)n2)cc1,-21,-21%,?,?,-35%
NC(=O)C1CCN(CC(=O)Nc2cccc(C(=O)Nc3cccc(C(F)(F)F)c3)c2)CC1,0,-6%,?,-20%,?
COc1ccccc1N/C=C/c1onc(C)c1[N+](=O)[O-],-17,-20%,?,?,-29%
COc1cccc(C2C(C(=O)Nc3ccc(C)cc3C)=C(C)Nc3c(C(=O)Nc4cccc(C)c4)cnn32)c1OC (stereo not given),/,/,-23%,/,-13%
COc1ccc(-c2nn(-c3ccccc3)cc2/C=N/N=C(N)N)cc1OC,?,-12%,13µM*,?,23µM*
O=C(Nc1cccc(S(=O)(=O)C(F)F)c1)c1ccc(Cl)c(S(=O)(=O)N2CCOCC2)c1,-63*,-9%,18µM*,-12%,16µM*
COC(=O)c1cc(NC(=O)COC(=O)C2COc3ccccc3O2)cc(C(=O)OC)c1 (stereo not given),-5,-5%,-8%,8%,-1%
O=C(Nc1ccccc1Br)C1CCN(C(=O)Cc2ccccc2)CC1,-7,17%,12%,9%,11%
CCOc1ccc(CNC(=O)C2CCCN(S(=O)(=O)N3CC(C)CC(C)C3)C2)cc1OC (stereo not given),-13,3%,-18%,14%,-22%
CCCCN1C(=O)C(CC(=O)NCC2CCCCC2)CC(C(=O)N2CCCCCC2)=C1C (stereo not given),/,3%,?,0%,?
O=C(C1CCN(C2CC(=O)N(c3cccc(Cl)c3)C2=O)CC1)N1CCCC1 (stereo not given),2,23%,?,14%,16µM*
CCc1ccc(NCCC(=O)c2ccc(Cl)cc2)cc1,-22,0%,16µM*,-5%,21µM*
Cc1cnccc1CN(C)Cc1nc(Cc2ccccc2Cl)no1,-9,?,15µM*,-29%,18µM*
Cc1cccc(-c2nnc3n2N=C(c2ccc(Br)cc2)CS3)c1,13,5%,-42%,7%,-49%
Cc1ncc(CO)c(/C=N/N=C/c2ccccc2O)c1O,-11,15%,-12%,8%,-15%
C=CCC1(CC=C)CCCN1C(=O)C1CCC(=O)N(CCc2ccc(OC)cc2)C1 (stereo not given),-4,4%,10µM*,8%,12µM*
Cc1ccc(NC(=O)C(C)OC(=O)c2n[nH]c3ccccc23)cc1 (stereo not given),6,-2%,-8%,-10%,-8%
CCN(CCc1ccccc1)c1ccc2c(c1)C1CC2CCN1C(=O)OCc1ccccc1 (stereo not given),15,4%,?,6%,?
COc1ccc(/C=N/NC(=O)c2ccoc2C)cc1COc1c(C)cccc1C,6,4.6µM*,15µM*,5.2µM*,12µM*
O=C(c1ccccc1)c1ccc(OCC(O)CNCc2cccc(Cl)c2)cc1 (stereo not given),-82*,?,?,?,?
O=[N+]([O-])c1nn(-c2ccccc2)n(O)c1=NCCc1ccccc1,-5,3%,15µM*,0%,6.5µM*
C/C(=C\C(=S)Nc1ccccc1)Nc1cccc2ccccc12,-7,2%,23µM*,1%,?
COc1cc(/C=N/O)cc(Cl)c1OC,11,4%,-24%,8%,1%
CC1=C(c2ccccc2)C(O)(c2ccccc2)C(C)C1=O (stereo not given),57,?,16µM*,?,16µM*
CCC(NC(=O)c1ccccc1NC(=O)C(C)(C)C)C(=O)N1CC(C)OC(C)C1 (stereo not given),47,2%,-19%,3%,-15%
SMILES,IL1B secr inh,HT1080NT lethal,DT40 TDP1 no CPT,HT1080 IDH1KD tx,DT40 TDP1 CPT
COc1cc2ccccc2c2c1CCCC2=O,31,-1%,-24%,-2%,-10%
CCN(CC)S(=O)(=O)c1cc(NC(=O)NCCCl)ccc1C,46,26%,?,2%,?
Cc1noc(C)c1-c1ccc(C(=O)N2CCN(C)CC2)c2occc12,39,10%,-17%,17%,?
COc1ccc(N2CCN(C(=O)COC(=O)c3oc4ccccc4c3C)CC2)cc1,5,3%,16µM*,2%,21µM*
O=C(/C(=N/N=C/c1ccc(O)c(O)c1)c1ccccc1)c1ccccc1,-76*,?,8.2µM*,?,7.3µM*
Cc1cc(C)c(NC(=O)c2ccccc2CCc2ccccc2)c(C)c1,13,-3%,?,?,18µM*
COc1cccc(CC(NC(C)=O)C(=O)NC2CCN(C(=O)C3CC3)CC2)c1OC (stereo not given),-6,8%,3%,7%,-4%
COc1ccc([C@H]2C[C@@H](O)[C@H](n3cc(C4CC4)nn3)CN2C(=O)c2cccs2)cc1,-1,9%,?,2%,-25%
CCCc1ccc(C(=O)NNC(=O)c2ccc(Cl)cc2)cc1,-25,-3%,-10%,7%,4%
CC1(C(=O)NCCc2ccccc2)Cc2c(-c3cccc(C(N)=O)c3)ccnc2O1 (stereo not given),29,-30%,18µM*,?,?
O=C(CN1CCN(S(=O)(=O)c2ccc(F)cc2)CC1)Nc1ccc(Cl)c(C(F)(F)F)c1,-60*,?,9.2µM*,-13%[9.24 µM],18µM*
O=C(Nc1nnc(-c2ccc(F)cc2)o1)c1ccc(S(=O)(=O)N2CCOCC2)cc1,64,-15%,2.9µM*,?,3.3µM*
CCOC(=O)c1cc(S(=O)(=O)Nc2cccc(OC)c2)cn1C,10,8%,?,-12%,21µM*
COc1ccccc1-c1ccc2c(c1)O[C@@H](CN(C)C(=O)Nc1cccc(F)c1)[C@H](C)CN([C@H](C)CO)S2(=O)=O,-26,-15%,?,-8%,?
CN1CCN(C2=Cc3ccccc3Sc3cc(F)c(Cl)cc32)CC1,-62*,?,29µM*,?,?
CCOC(=O)c1c(C)[nH]c(C)c1S(=O)(=O)N1CCN(c2ccc([N+](=O)[O-])cc2)CC1,-4,-4%,13µM*,-6%,?
N#CC1(Cc2ccccc2)c2ccccc2C=CN1C(=O)c1ccccc1 (stereo not given),14,1%,?,-14%,?
O=[N+]([O-])c1ccc(/C=N/Nc2nc(N3CCCC3)nc(N3CCCC3)n2)o1,2,?,?,?,23µM*
COc1ccc(-c2csc(N(CCCN(C)C)C(=O)c3ccccc3Cl)n2)cc1,-72*,21µM*,?,18µM*,?
COc1ccc2cc(C3C(C#N)=C(N)OC(C)=C3C(C)=O)c(Cl)nc2c1 (stereo not given),-3,-13%,21µM*,-12%,?
COc1ccc(N2CCN(C(=O)c3ccccc3Br)CC2)c([N+](=O)[O-])c1,-61*,-6%,15µM*,-1%,?
COCCn1c(SCC(=O)Nc2cc(C)on2)nc2cc(Cl)ccc2c1=O,0,6%,?,8%,-5%
CCNC(=O)C1CCCN(Cc2ccc(C(=O)OCC)cc2)CC1 (stereo not given),11,19%,-4%,11%,-9%

# Screening data: PubChem, National Center for Advancing Translational Sciences (NCATS)
